PubChem BioAssay (NCATS)
Where “and” joins values, the source holds several entries; their conditions need not be identical. Equal entries are not always repeated. Inconclusive results are not listed. Calls of active or inactive are those of the source. Calls come from the whole dose curve; as a rule, active = well fitted curve in the direction sought with a large enough effect; inconclusive = small, poorly fitted or top-dose-only effect, or another doubt; inactive = no such curve, though single readings can be large; an effect the other way counts as inactive or inconclusive. Peptide text beside a SMILES is read from it.

Assays:
[1] = Cellular Toxicity (caspase-3) HepG2 (AID 654);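 note: cells exposed to compound for 16 hours before reading; 0% = DMSO alone and 100% = caspase signal from 100 µM tamoxifen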
In short: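 Caspase 3/7 activation is measured as a luminescence increase (aminoluciferin substrate) after 16 h compound exposure of human hepatocarcinoma HepG2 cells. AC50 values are Hill fits, scaled between DMSO baseline and 100 uM tamoxifen stimulation.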

[2] = Cellular Toxicity (caspase-3) Jurkat (AID 655);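 note: cells exposed to compound for 16 h at 37 °C before reading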; note: potency is the fitted concentration of half-maximal effect
In short: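 Luminescent Caspase-Glo 3/7 read-out (20 min, room temperature) after 16 h compound treatment at 37 C of 5000 Jurkat cells per well. AC50 derived by Hill-equation fitting, scaled between DMSO basal and 100 uM tamoxifen stimulation.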

[3] = Cellular Toxicity (caspase-3) HUV-EC-C (AID 656)
In short: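 Luminescent Caspase-Glo 3/7 readout after 16 h, 37 °C compound exposure of HUV-EC-C endothelial cells, 1000 per well, complete medium. AC50 derived by Hill fitting, with DMSO as baseline and 100 uM tamoxifen as full activation.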

[4] = Cellular Toxicity (caspase-3) SHSY5Y (AID 657)
In short: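 Luminescent Caspase-Glo 3/7 read-out, 1 hr room temperature, follows 16 hours of compound treatment of SH-SY5Y cells at 37 °C. Normalization: DMSO basal, 10 uM staurosporine as 100%; AC50 values from Hill-equation concentration-response fits.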

[5] = Cellular Toxicity (caspase-3) BJ (AID 658);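 note: 0% = DMSO basal and 100% = 10 µM staurosporine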
In short: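 qHTS, BJ fibroblasts, 1000 cells/well; 5 hr preincubation, 16 hr compound, 37 °C; Caspase-Glo 3/7 reagent, 1 hr RT; luminescence. DMSO = 0%, 10 uM staurosporine = 100%. Hill-equation AC50.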

[6] = Cellular Toxicity (caspase-3) MRC-5 (AID 659);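 note: 0% = DMSO basal and 100% = 10 µM staurosporine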
In short: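 MRC-5 fibroblasts, 1500/well; 16 h cpd, 37 °C; Caspase-Glo 3/7, 1 h RT; lumi read. Norm: DMSO = 0%, 10 uM staurosporine = 100%. Hill-fit AC50 from qHTS conc-response.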

[7] = Cellular Toxicity (caspase-3) Mesangial (AID 660);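 note: combined caspase 3 and 7 activity read by Caspase-Glo luminescence; cells exposed to compound for 16 h before the caspase read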
In short: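 Caspase 3/7 activation measured by Caspase-Glo 3/7 luminescence (20 min, room temperature) following 16 h exposure of mesangial cells (1000/well); AC50 from Hill-equation fit, normalized to DMSO and 100 uM tamoxifen.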

[8] = Cellular Toxicity (caspase-3) SK-N-SH (AID 661);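 note: 0% = DMSO basal and 100% = 10 µM staurosporine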
In short: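 Caspase 3/7 activation was read by luminogenic substrate cleavage after 16 hour treatment of SK-N-SH cells. Signal was scaled between DMSO and 10 uM staurosporine, and concentration-response data were fitted with the Hill equation for AC50.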

[9] = Cellular Toxicity (caspase-3) H-4-II-E (AID 663);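 note: cells exposed to compound for 16 hr before readout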
In short: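 H-4-II-E rat hepatoma, 1500 cells/well, 5 hr settle at 37 °C; compound 16 hr, 37 °C, complete medium; Caspase-Glo 3/7, 20 min RT; luminescence. DMSO = 0%, 100 uM tamoxifen = 100%; Hill-equation AC50.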

[10] = Cellular Toxicity (caspase-3) Hek293 (AID 664); details: HEK293 caspase-3 activation, DMSO = 0%, 100 µM tamoxifen = 100%; at 92.2 µM (top of the series);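 note: cells exposed to compound for 16 h at 37 °C before readout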
In short: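 Concentration-response qHTS: caspase 3/7 activation measured by luminescent aminoluciferin substrate cleavage after 16 h compound exposure of Hek 293 cells. AC50 from Hill equation, with DMSO as basal and 100 uM tamoxifen as 100%.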

Nc1ccc(S(N)(=O)=O)cc1
inactive: outcome [1] | Potency [2] | outcome [3] | outcome [4] | outcome [5] | outcome [6] | outcome [7] | outcome [8] | outcome [9] | caspase-3 activation [10] -1.76%

CS(=O)(=O)OCCCCOS(C)(=O)=O
inactive: outcome [1] | Potency [2] | outcome [3] | outcome [4] | outcome [5] | outcome [6] | outcome [7] | outcome [8] | outcome [9] | caspase-3 activation [10] -0.303% and 2.3%

CC(=O)Nc1ccc(O)cc1
inactive: outcome [1] | Potency [2] | outcome [3] | outcome [4] | outcome [5] | outcome [6] | outcome [7] | outcome [8] | outcome [9] | caspase-3 activation [10] -1.09%

NS(=O)(=O)c1cc(C(=O)O)c(NCc2ccco2)cc1Cl
inactive: outcome [1] | Potency [2] | outcome [3] | outcome [4] | outcome [5] | outcome [6] | outcome [7] | outcome [8] | caspase-3 activation [10] 2.23%

CN(C)c1ccc2nc3ccc(=[N+](C)C)cc-3sc2c1
inactive: outcome [1] | Potency [2] | outcome [3] | outcome [4] | outcome [5] | outcome [6] | outcome [7] | outcome [8] | outcome [9] | caspase-3 activation [10] -0.51%

CCc1nc(N)nc(N)c1-c1ccc(Cl)cc1
inactive: outcome [1] | outcome [3] | outcome [4] | outcome [5] | outcome [6] | outcome [7] | outcome [8] | outcome [9]
active: Potency [2] 31.6 µM | caspase-3 activation [10] 101%

COc1c2occc2cc2ccc(=O)oc12
inactive: outcome [1] | Potency [2] | outcome [3] | outcome [4] | outcome [5] | outcome [6] | outcome [7] | outcome [8] | outcome [9] | caspase-3 activation [10] 2.24%

Cc1ccc(C)c(OCCCC(C)(C)C(=O)O)c1
inactive: outcome [1] | Potency [2] | outcome [3] | outcome [4] | outcome [5] | outcome [6] | outcome [7] | outcome [8] | outcome [9] | caspase-3 activation [10] -2.65%

c1ccc2[nH]c(-c3cscn3)nc2c1
inactive: outcome [1] | Potency [2] | outcome [3] | outcome [4] | outcome [5] | outcome [6] | outcome [7] | outcome [8] | outcome [9] | caspase-3 activation [10] -8.39%

COC(=O)[C@H](Cc1ccccc1)NC(=O)[C@@H](N)CC(=O)O (H-Asp-Phe-OMe)
inactive: outcome [1] | Potency [2] | outcome [3] | outcome [4] | outcome [5] | outcome [6] | outcome [7] | outcome [8] | outcome [9] | caspase-3 activation [10] 1.4%

CCCCC(CC)COC(=O)C(C#N)=C(c1ccccc1)c1ccccc1 (centres undefined)
inactive: outcome [1] | Potency [2] | outcome [3] | outcome [4] | outcome [5] | outcome [6] | outcome [7] | outcome [8] | outcome [9] | caspase-3 activation [10] 2.23%

Cc1cc(O)c2c(c1)C(=O)c1cc(O)cc(O)c1C2=O
inactive: outcome [1] | Potency [2] | outcome [3] | outcome [4] | outcome [5] | outcome [6] | outcome [7] | outcome [8] | outcome [9] | caspase-3 activation [10] -8.76%

CCCc1cc(=O)[nH]c(=S)[nH]1
inactive: outcome [1] | Potency [2] | outcome [3] | outcome [4] | outcome [5] | outcome [6] | outcome [7] | outcome [8] | outcome [9] | caspase-3 activation [10] 1.8%
